Data taken from PubChem BioAssay AID1159580 (chemical genetic matrix, 2015).
Hit rate of the full screen: of about 5,500 compounds, about 2,000 (36%) were called active. Inconclusive results (about 18%) are left out. No stated cut-off is given here; in the data, active means normalized growth mostly below about 0.91 (no sharp cut-off); inconclusive means no clear call, values can overlap the other calls; inactive means mostly above about 0.92. The list shows a part of the results.

Test: chemical genetic growth profiling, strain panel (AID 1159580);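 further: tested at 20 µM; growth read once vehicle control cultures reached saturation at 30 °C; 1 = growth at the plate median or of vehicle wells; lower values mean less growth of the strain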
Conditions: growth OD

Measured: normalized growth

CC(=O)O[C@H]1C[C@@H](O)C(C)(C)C2C[C@@H](OC(C)=O)[C@]3(C)C(CC[C@@]4(C)[C@H](c5ccoc5)OC(=O)C5OC543)[C@]21C (stereo partly specified)
inactive: S. cerevisiae deletion strains, locus YJL187C, strain SWE1, hits give low values 0.996 | S. cerevisiae deletion strains, locus YJR066W, strain TOR1, hits give low values 0.928 | S. cerevisiae deletion strains, locus YKL009W, strain mrt4, hits give low values 0.954 | S. cerevisiae deletion strains, locus YKL068W, hits give low values 0.976 | S. cerevisiae deletion strains, locus YKL085W, strain MDH1 (second series), hits give low values 0.974 | S. cerevisiae deletion strains, locus YKL085W, strain MDH1, hits give low values 0.974 | S. cerevisiae deletion strains, locus YKL160W, strain elf1, hits give low values 1.01 | S. cerevisiae deletion strains, locus YKR001C, strain vps1, hits give low values 0.983 | S. cerevisiae deletion strains, locus YKR026C, strain gcn3, hits give low values 1.01 | S. cerevisiae deletion strains, locus YKR091W, strain srl3, hits give low values 1.01 | S. cerevisiae deletion strains, locus YLL001W, strain dnm1, hits give low values 0.998 | S. cerevisiae deletion strains, locus YLL026W, hits give low values 1.01 | S. cerevisiae deletion strains, locus YLL041C, strain sdh2, hits give low values 0.999 | S. cerevisiae deletion strains, locus YLR027C, strain aat2, hits give low values 1.01 | S. cerevisiae deletion strains, locus YLR039C, strain RIC1, hits give low values 1.04 | S. cerevisiae deletion strains, locus YLR058C, strain SHM2, hits give low values 0.967 | S. cerevisiae deletion strains, locus YLR102C, strain apc9, hits give low values 0.984 | S. cerevisiae deletion strains, locus YLR113W, strain HOG1, hits give low values 1.02 | S. cerevisiae deletion strains, locus YLR221C, strain rsa3, hits give low values 1.01 | S. cerevisiae deletion strains, locus YLR258W, strain gsy2, hits give low values 1 | S. cerevisiae deletion strains, locus YLR262C, strain YPT6 (second series), hits give low values 1.01 | S. cerevisiae deletion strains, locus YLR262C, strain YPT6, hits give low values 1.02 | S. cerevisiae deletion strains, locus YLR268W, strain sec22, hits give low values 0.977 | S. cerevisiae deletion strains, locus YLR320W, strain mms22, hits give low values 1.02 | S. cerevisiae deletion strains, locus YLR330W, strain CHS5, hits give low values 0.992 | S. cerevisiae deletion strains, locus YLR342W, strain FKS1 (second series), hits give low values 0.988 | S. cerevisiae deletion strains, locus YLR342W, strain FKS1, hits give low values 1.01 | S. cerevisiae deletion strains, locus YLR357W, strain rsc2, hits give low values 1.04 | S. cerevisiae deletion strains, locus YLR370C, strain arc18, hits give low values 0.999 | S. cerevisiae deletion strains, locus YLR371W, strain rom2, hits give low values 0.988 | S. cerevisiae deletion strains, locus YLR384C, strain iki3, hits give low values 0.999 | S. cerevisiae deletion strains, locus YLR418C, strain cdc73, hits give low values 0.979 | S. cerevisiae deletion strains, locus YML016C, strain PPZ1, hits give low values 0.975 | S. cerevisiae deletion strains, locus YML032C, strain rad52, hits give low values 0.991 | S. cerevisiae deletion strains, locus YML120C, strain ndi1, hits give low values 1.01 | S. cerevisiae deletion strains, locus YML124C, strain tub3, hits give low values 0.986 | S. cerevisiae deletion strains, locus YMR058W, strain fet3, hits give low values 1.01 | S. cerevisiae deletion strains, locus YMR078C, strain ctf18, hits give low values 0.988 | S. cerevisiae deletion strains, locus YMR125W, strain sto1, hits give low values 1 | S. cerevisiae deletion strains, locus YMR129W, hits give low values 1.03 | S. cerevisiae deletion strains, locus YMR205C, strain PFK2, hits give low values 1.01 | S. cerevisiae deletion strains, locus YMR223W, strain ubp8, hits give low values 0.991 | S. cerevisiae deletion strains, locus YMR231W, strain pep5, hits give low values 0.988 | S. cerevisiae deletion strains, locus YMR307W, strain GAS1, hits give low values 0.964 | S. cerevisiae deletion strains, locus YNL067W, strain RPL9B, hits give low values 1.02 | S. cerevisiae deletion strains, locus YNL071W, strain lat1, hits give low values 1 | S. cerevisiae deletion strains, locus YNL183C, strain NPR1, hits give low values 0.946 | S. cerevisiae deletion strains, locus YNL209W, strain ssb2, hits give low values 0.995 | S. cerevisiae deletion strains, locus YNL233W, strain BNI4, hits give low values 1 | S. cerevisiae deletion strains, locus YNL248C, strain rpa49, hits give low values 1 | S. cerevisiae deletion strains, locus YNL250W, strain rad50, hits give low values 1.02 | S. cerevisiae deletion strains, locus YNL271C, strain bni1, hits give low values 0.989 | S. cerevisiae deletion strains, locus YNL298W, strain CLA4, hits give low values 0.992 | S. cerevisiae deletion strains, locus YNL307C, strain MCK1, hits give low values 0.995 | S. cerevisiae deletion strains, locus YNL322C, strain KRE1 (second series), hits give low values 1.02 | S. cerevisiae deletion strains, locus YNR049C, strain mso1, hits give low values 0.999 | S. cerevisiae deletion strains, locus YNR052C, strain pop2, hits give low values 0.987 | S. cerevisiae deletion strains, locus YOL006C, strain TOP1, hits give low values 0.989 | S. cerevisiae deletion strains, locus YOL012C, strain htz1 0.76 | S. cerevisiae deletion strains, locus YOL147C, strain pex11, hits give low values 0.99 | S. cerevisiae deletion strains, locus YOR001W, strain rrp6, hits give low values 1.03 | S. cerevisiae deletion strains, locus YOR061W, strain CKA2, hits give low values 0.966 | S. cerevisiae deletion strains, locus YOR069W, strain VPS5, hits give low values 0.998 | S. cerevisiae deletion strains, locus YOR070C, strain gyp1, hits give low values 1.01 | S. cerevisiae deletion strains, locus YOR080W, strain dia2, hits give low values 0.998 | S. cerevisiae deletion strains, locus YOR083W, strain WHI5, hits give low values 1.01 | S. cerevisiae deletion strains, locus YOR106W, strain vam3, hits give low values 1 | S. cerevisiae deletion strains, locus YOR136W, strain idh2, hits give low values 0.979 | S. cerevisiae deletion strains, locus YOR144C, strain elg1, hits give low values 0.989 | S. cerevisiae deletion strains, locus YOR184W, strain ser1, hits give low values 0.967 | S. cerevisiae deletion strains, locus YOR231W, strain MKK1, hits give low values 0.984 | S. cerevisiae deletion strains, locus YOR265W, strain rbl2, hits give low values 1 | S. cerevisiae deletion strains, locus YOR270C, strain vph1, hits give low values 0.967 | S. cerevisiae deletion strains, locus YOR290C, strain snf2, hits give low values 1 | S. cerevisiae deletion strains, locus YOR316C, strain cot1, hits give low values 0.989 | S. cerevisiae deletion strains, locus YPL051W, strain arl3, hits give low values 1.02 | S. cerevisiae deletion strains, locus YPL078C, strain atp4, hits give low values 0.997 | S. cerevisiae deletion strains, locus YPL106C, strain sse1, hits give low values 1.02 | S. cerevisiae deletion strains, locus YPL240C, strain hsp82, hits give low values 1.01 | S. cerevisiae deletion strains, locus YPL256C, strain CLN2, hits give low values 0.944 | S. cerevisiae deletion strains, locus YPR119W, strain clb2, hits give low values 0.985 | S. cerevisiae deletion strains, locus YPR141C, strain kar3, hits give low values 0.986 | S. cerevisiae deletion strains, locus YPR163C, strain tif3, hits give low values 0.982 | S. cerevisiae deletion strains, locus YPR167C, strain met16, hits give low values 0.987 | S. cerevisiae deletion strains, strain wtn01, hits give low values 0.968 | S. cerevisiae strains, strain wild type, hits give low values 0.988
